# Assay results published in PubChem BioAssay AID602382 (Sanford-Burnham Center for Chemical Genomics, 2012).
# Some of the results follow. Unmarked numbers belong to inactive results. How the calls were made is not given here.
# Assay: beacon detection-step fluorescence artefacts – biochemical, fluorescent molecular beacon, artefact control for DNMT1 inhibitor project, dose response (AID 602382)
# Conditions: spectral interference counter-screen
compound,measurement,value
Cc1c(C(=O)O)cccc1-n1c(C)cc(/C=C2\C(=O)NC(=O)N(c3ccc4c(c3)OCO4)C2=O)c1C,IC50,> 99 µM
